Test results reported in PubChem BioAssay AID2653 (National Center for Advancing Translational Sciences (NCATS), 2010).
Records with an inconclusive call do not appear. Active and inactive are the calls of the source. The call rests on the fitted dose curve; in most records, active means well fitted curve in the direction sought with a large enough effect; inconclusive means small, poorly fitted or top-dose-only effect, or another doubt; inactive means no such curve, though single readings can be large or run the other way.

experiment: Secondary Assay for Activators of Human Pyruvate Kinase M2 isoform - Cell Titer Glo Cytotoxicity for Probe SAR; conditions: HeLa viability, CellTiter-Glo ATP luminescence, 24 h; series mostly up to 58.2 µM; activity change, negative = cytotoxicity: at the top concentration; further: % of control where 0% means no effect
Description: NIH Chemical Genomics Center [NCGC]
Matthew G. Vander Heiden, M.D., Ph.D. [Harvard Medical School, 77 Avenue Louis Pasteur, Boston, MA 02115]
We have identified a series of activators of the M2 isoform of human pyruvate kinase. The assay described here examines the cytotoxicity of these compounds by measuring the total ATP content of Hela cells after 24 hrs of exposure to compound.
500 Hela cells/ 4ul in media (DMEM with high glucose, 10% FBS, 1x Pen Strep, 1x NEAA) were dispensed into a white solid 1536-microwell plate with a Thermo Multidrop. The plates were incubated at 37 degrees Celsius for 24 hours. The cells were then treated with compounds using the Kalypsys pin tool, delivering 23 nl of test compounds and the control doxorubicin. The plates were then incubated for an additional 24 hours at 37 degrees C after which 4 ul of Promega Cell-Titer Glo was dispensed using the Thermo Multidrop. The plates were incubated at room temperature for 10 min before reading luminescence on the Perkin Elmer ViewLux with images collected with 2x binning and a 5 sec exposure time.

| SMILES | activity change, negative = cytotoxicity |
| --- | --- |
| Cc1cc(NS(=O)(=O)c2ccc3c(c2)CCC(=O)N3)ccc1Cl | -4.72% (inactive) |
| COc1ccc(S(=O)(=O)Nc2ccc(C)c(C)c2)cc1 | -6.68% (inactive) |
| Cc1ccc(NS(=O)(=O)c2ccc3c(c2)n(C)c(=O)n3C)cc1C | -15.9% (inactive) |
| COc1cccc(NS(=O)(=O)c2ccc3c(c2)CCC(=O)N3)c1 | -26.9% (inactive) |
| Cc1ccc(NS(=O)(=O)c2cc3c(cc2C)OCC(=O)N3)cc1C | -12% (inactive) |
| O=C1c2ccccc2C(=O)N1c1cncc2ccccc12 | -5.97% (inactive) |
| COc1cc(F)c(S(=O)(=O)N2CCCN(S(=O)(=O)c3cccc(N)c3)CC2)c(F)c1 | -9.41% (inactive) |
| Cc1ccc(Cl)cc1NS(=O)(=O)c1cc2c(cc1F)NC(=O)CC2 | -9.55% (inactive) |
| Cc1ccc(NS(=O)(=O)c2cc3c(cc2-c2cn[nH]c2)NC(=O)CO3)cc1C | -2.65% (inactive) |
| Cc1ccc2nc(-c3ccc(C)o3)c(Nc3ccc(F)cc3)n2c1 | -24% (inactive) |
| CN(C)c1cccc(S(=O)(=O)N2CCCN(S(=O)(=O)c3ccc4c(c3)OCCO4)CC2)c1 | -21.2% (inactive) |
| Cc1ccc(NS(=O)(=O)c2ccc3c(c2)CCC(=O)N3)cc1 | -23.2% (inactive) |
| Cc1ccc(NS(=O)(=O)c2ccc3c(c2)CCCC(=O)N3)cc1C | -1.83% (inactive) |
| O=C1c2ccccc2C(=O)N1c1ccc(O)cc1 | -5.26% (inactive) |
| Cc1ccc(NS(=O)(=O)c2cc3c(cc2-c2ccsc2)NC(=O)CO3)cc1C | -16.1% (inactive) |
| O=C1c2ccccc2C(=O)N1c1cccc2cccnc12 | -23.4% (inactive) |
| Cc1ccn2c(NC3CCCCC3)c(-c3ccc(C)o3)nc2c1 | -12.8% (inactive) |
| O=C1c2ccccc2C(=O)N1c1cc(=O)c2ccccc2[nH]1 | -22% (inactive) |
| Cc1ccc(NS(=O)(=O)c2cc3c(cc2Cl)NC(=O)C3)cc1C | -14.7% (inactive) |
| COc1ccc(NS(=O)(=O)c2ccc3c(c2)CCC(=O)N3)cc1 | -24.1% (inactive) |

| SMILES | activity change, negative = cytotoxicity |
| --- | --- |
| Fc1ccccc1-c1ccc(-c2nc3ccc(Cl)cn3c2Nc2ccc(Cl)cc2)o1 | 1.15% (inactive) |
| O=C1CCc2cc([S+](=O)([O-])Nc3ccc(N[S+](=O)([O-])c4ccc5c(c4)CCC(=O)N5)cc3)ccc2N1 | -12.1% (inactive) |
| Cc1cccc(OC2=NS(=O)(=O)c3ccccc32)c1 | 2.84% (inactive) |
| Cc1ccc(NS(=O)(=O)c2ccc(N3CCCC3=O)cc2)cc1C | -23% (inactive) |
| COc1ccc(-c2nc3ccccn3c2Nc2ccccc2C)cc1 | -7.85% (inactive) |
| O=C1c2ccccc2C(=O)N1c1nccs1 | -15.3% (inactive) |
| COc1ccc(Nc2c(-c3ccc(C)o3)nc3ccccn23)cc1 | -10.2% (inactive) |
| COc1ccc(OC2=NS(=O)(=O)c3ccccc32)cc1 | -8.59% (inactive) |
| Cc1ccc2nc(-c3ccc(C)o3)c(Nc3ccc(Cl)cc3)n2c1 | -21.4% (inactive) |
| Cc1ccc(NS(=O)(=O)c2cccc(Cl)c2)cc1C | 1.83% (inactive) |
| Cc1ccc(NS(=O)(=O)c2cc3c(cc2N2CCC2)NC(=O)CC3)cc1C | -23.9% (inactive) |
| CC(=O)Nc1cccc(S(=O)(=O)Nc2ccc(C)c(C)c2)c1 | 1.12% (inactive) |
| O=C1CCc2cc(S(=O)(=O)Nc3ccc4c(c3)OCCO4)ccc2N1 | -28.2% (inactive) |
| Cc1cc(NS(=O)(=O)c2ccc3c(c2)CCC(=O)N3)ccc1F | -7.09% (inactive) |
| Cc1cccc(NS(=O)(=O)c2ccc3c(c2)CCC(=O)N3)c1 | -19.5% (inactive) |
| O=C1CCc2cc(S(=O)(=O)Nc3ccccc3-c3ccccc3)ccc2N1 | -19.6% (inactive) |
| Cc1ccc(NS(=O)(=O)c2cc3c(cc2N(C)C)CCC(=O)N3)cc1C | -16% (inactive) |
| Cc1ccc(NS(=O)(=O)c2cc3c(cc2F)NC(=O)CC3)cc1Cl | -30.8% (inactive) |
| Cc1c(Cl)cccc1NS(=O)(=O)c1cc2c(cc1Cl)CCC(=O)N2 | -26.5% (inactive) |
| O=C1CCc2cc(S(=O)(=O)Nc3ccc(Cl)cc3)ccc2N1 | -8.11% (inactive) |
